Source: PubChem BioAssay AID720650 (Broad Institute, 2013)
Active and inactive are the calls of the source. The rule behind the calls is not given here.

Test: C difficile toxins, biochemical counterscreen, UDPG substrate absence, confirmatory dose response (AID 720650)
Conditions: series mostly up to 19.5 µM; activity change, negative = inhibition: at the top concentration

| SMILES | activity change, negative = inhibition | AC50 |
| --- | --- | --- |
| O=c1[nH][nH]c(=O)c2c1[nH]c(=S)n2Cc1ccccc1 | -10.1% (inactive) | – |
| CNC(=O)C[C@H]1CC[C@@H]2[C@H](COc3ccc(NS(=O)(=O)c4ccccc4C)cc3C(=O)N2C)O1 | 6.47% [at 21 µM] (inactive) | – |
| CCCNC(=O)N1CC[C@@H]2[C@H]1c1cc(-c3ccccc3)ccc1N(C)[C@H]2CO | – | 3.8 µM (active) |
| COc1ccc([N+](=O)[O-])cc1NC(=S)NC(C)=O | -13.8% (inactive) | – |
| COc1ccc(C(=O)N2CCOCC2)cc1S(=O)(=O)N1CCCc2ccccc21 | -11.2% (inactive) | – |
| COc1ccc(C2=NS(=O)(=O)N(C)C(C(=O)NC(C)c3ccccc3)=C2)cc1 (centres undefined) | -15.3% (inactive) | – |
| Cc1ccc(C(=O)NCCn2cc(SCC(=O)Nc3cc(C)on3)c3ccccc32)cc1 | -12.2% (inactive) | – |
| CCCNC(=O)C1(C)CCCN(C(=O)c2ccccc2OC(F)(F)F)C1 (centres undefined) | -5.78% (inactive) | – |
| COc1ccc(NC(=O)c2cc(C)nc3ccccc23)c(OC)c1 | -3.39% (inactive) | – |
| O=C1Cc2cc(S(=O)(=O)NCc3ccccc3Cl)cc3c2N1CCC3 | 6.63% (inactive) | – |
| COc1ccc(/C=C/c2nc3ccccc3n2C)cc1 | – | > 39 µM (inactive) |
| COCCCNC(=O)C1CCN(S(=O)(=O)c2c(C)noc2/C=C\c2ccc(OC)cc2)CC1 | – | inactive |
| Cc1cc(C)c2nc(C)cc(N/N=C/c3ccc(O)cc3)c2c1 | – | 12.1 µM (active) |
| CNC(C(=O)c1ccccc1)C(OC)c1cccc([N+](=O)[O-])c1 (centres undefined) | -4.43% (inactive) | – |
| Fc1ccc(/C=C\c2nccc3c2[nH]c2ccccc23)cc1 | -10% (inactive) | – |
| Cc1c(C(=O)c2ccccc2)c2ccccn2c1CCc1ccccn1 | 1.91% (inactive) | – |
| CCOC(=O)c1cc([N+](=O)[O-])sc1N | -0.818% (inactive) | – |
| COc1ccc(C2=NS(=O)(=O)N(C)C(C(=O)N(C)Cc3ccccc3)=C2)cc1OC | -7.42% (inactive) | – |
| c1ccc(-c2nnc(OCC3CCCO3)c3ccccc23)cc1 (centres undefined) | -9.88% (inactive) | – |
| CCc1cc(-c2n[nH]c(C)c2-c2nc(C)cs2)c(O)cc1OC | – | > 39 µM (inactive) |

| SMILES | activity change, negative = inhibition | AC50 |
| --- | --- | --- |
| CCC(CO)[n+]1c(C)cc(/C=C2\Sc3ccccc3N2Cc2ccccc2)cc1C (centres undefined) | – | 3.4 µM (active) |
| Cc1ccc(S(=O)(=O)N2CCC(C(=O)OCC(=O)NCCc3ccccc3)CC2)cc1C | 6.81% (inactive) | – |
| CCN(CC)C(=O)C1CCN(S(=O)(=O)c2c(C)noc2/C=C/c2cccc(C)c2)CC1 | 9.5% (inactive) | – |
| COc1ccc(S(=O)(=O)Nc2ccc3oc(C)c(C(=O)O)c3c2)cc1 | – | > 39 µM (inactive) |
| O=C(CN1C(=O)CCC1=O)NNc1ccc2ccccc2c1 | – | < 0.16 µM (active) |
| COCC#Cc1ccc2c(c1)O[C@H](CN(C)C(=O)CC1CC1)[C@@H](C)CN([C@H](C)CO)S2(=O)=O | -2.37% (inactive) | – |
| COc1ccc(C=C2CCC3C(=O)CCCC3(C)C2=O)cc1 (centres undefined) | -3.53% (inactive) | – |
| Cc1cccc(/C=C/c2onc(C)c2S(=O)(=O)N2CCC(C(=O)NC(C)C)CC2)c1 | -6.17% (inactive) | – |
| COC(=O)c1ccc(C23CC4(C2)[C@H](CN(Cc2ccc(C(F)(F)F)cc2)[C@@H]4c2ccccc2)C3c2ccc(Cl)nc2)cc1 (some centres undefined) | -0.958% (inactive) | – |
| COC(=O)C1=C(c2ccc(F)cc2OCc2ccccc2)C[C@@H]2CC[C@H]1N2C(=O)NCCOc1ccccc1 | 6.43% (inactive) | – |
| ClCC(CNCc1ccccc1)c1ccccc1 (centres undefined) | -5.16% (inactive) | – |
| C/C(=N\Nc1ccc([N+](=O)[O-])cc1)c1cccc(N)c1 | – | 1.42 µM (active) |
| Cc1cc(C(=O)CSc2nc(N)cc(=O)[nH]2)c(C)n1CC1CCCO1 (centres undefined) | -13.4% (inactive) | – |
| O=C(COc1ccccc1)Nc1ccc(S(=O)(=O)Nc2ncccn2)cc1 | -3.22% (inactive) | – |
| Cc1ccc(C2=NS(=O)(=O)N(C)C(C(=O)NCc3ccc(F)cc3)=C2)cc1 | 6.63% (inactive) | – |
| CN1C(=O)c2cc(NC(=O)c3cccc(F)c3)ccc2OC[C@@H]2O[C@@H](CC(=O)NCC3CCCCC3)CC[C@H]21 | – | inactive |
| COC(=O)Cc1ccc(NC(=S)NCc2ccco2)cc1 | -4.67% (inactive) | – |
| Cc1cc(C)nc(NC(N)=NCCc2ccccc2)n1 | – | > 39 µM (inactive) |
| CC(OC(=O)C1=COCCO1)C(=O)c1ccc(Br)cc1 (centres undefined) | 7.35% (inactive) | – |
